In PubChem BioAssay (NCATS):
Results filed as inconclusive are left out. Entries that show only a call come without a potency. Calls of active or inactive are those of the source. Calls come from the whole dose curve; as a rule, active = well fitted curve in the direction sought with a large enough effect; inconclusive = small, poorly fitted or top-dose-only effect, or another doubt; inactive = no such curve, though single readings can be large; an effect the other way counts as inactive or inconclusive.

target: phosphoglycerate mutase (Leishmania major) (UniProt Q4Q090); assay: qHTS Validation Assay to Find Inhibitors of Phosphoglycerate Mutase (AID 504548); settings: biochemical enzyme activity; series mostly up to 57.5 µM;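 note: end-point luminescence from Kinase-GloPlus after the PGAM reaction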
In short: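 L. major PGAM (1.25nM final) was added to substrate buffer and pinned compound, incubated 45 minutes at room temperature, then Kinase-GloPlus added; luminescence read after 10 minutes. Buffer: 100 mM TEA pH 7.6, 5 mM MgCl2, 0.01% Tween-20.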

phosphoglycerate mutase (Leishmania major), sequence (Q4Q090 1-553): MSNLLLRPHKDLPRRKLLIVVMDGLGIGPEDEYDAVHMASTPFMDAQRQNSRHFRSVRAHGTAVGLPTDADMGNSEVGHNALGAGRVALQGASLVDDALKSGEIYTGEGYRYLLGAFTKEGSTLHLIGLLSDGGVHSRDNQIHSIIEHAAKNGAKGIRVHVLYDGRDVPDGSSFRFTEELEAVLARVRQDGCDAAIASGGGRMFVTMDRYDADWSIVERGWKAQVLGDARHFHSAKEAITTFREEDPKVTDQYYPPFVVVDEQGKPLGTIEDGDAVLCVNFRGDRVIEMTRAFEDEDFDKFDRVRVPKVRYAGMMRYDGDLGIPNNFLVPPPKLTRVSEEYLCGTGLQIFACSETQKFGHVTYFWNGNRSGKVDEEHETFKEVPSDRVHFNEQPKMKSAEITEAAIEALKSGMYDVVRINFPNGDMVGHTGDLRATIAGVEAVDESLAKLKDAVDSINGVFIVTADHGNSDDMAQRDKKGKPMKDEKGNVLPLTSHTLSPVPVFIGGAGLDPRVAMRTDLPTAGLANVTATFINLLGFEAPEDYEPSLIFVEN

| SMILES | outcome |
| --- | --- |
| CC(C)COC(=O)OCN1C(=O)CN(CCN2CC(=O)N(COC(=O)OCC(C)C)C(=O)C2)CC1=O | inactive |
| C1CCc2nnnn2CC1 | inactive |
| N[C@@H](Cc1cnc[nH]1)C(=O)O | inactive |
| CCCn1c(=O)[nH]c(=O)c2[nH]cnc21 | inactive |
| COc1cc(NS(C)(=O)=O)ccc1Nc1c2ccccc2nc2ccccc12 | inactive |
| COC(=O)[C@H]1[C@H]2C[C@H]3c4[nH]c5ccccc5c4CCN3C[C@H]2CC[C@@H]1O | inactive |
| CC[C@H](C)C(=O)O[C@H]1CCC=C2C=C[C@H](C)[C@H](CC[C@@H]3C[C@@H](O)CC(=O)O3)[C@H]21 | inactive |

target: Ubiquitin carboxyl-terminal hydrolase 1 (Homo sapiens) (UniProt O94782); assay: Inhibitors of USP1/UAF1: Pilot qHTS (AID 504865); settings: purified USP1/UAF1, Ub-rhodamine cleavage fluorescence; series mostly up to 114 µM; note: nearly all actives have a fitted effect of over 35% in size; note: potency is the fitted concentration of half-maximal effect
In short: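 In 50mM HEPES pH 7.8 containing 0.5mM EDTA, 1mM TCEP, 0.1 mg/ml BSA and 0.01% Tween-20, 1nM USP1/UAF1 is exposed to compound for 15 min, then Ub-Rho (150nM final) is added and fluorescence is read over time.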

Ubiquitin carboxyl-terminal hydrolase 1 (Homo sapiens), sequence (O94782 whole entry, looked up): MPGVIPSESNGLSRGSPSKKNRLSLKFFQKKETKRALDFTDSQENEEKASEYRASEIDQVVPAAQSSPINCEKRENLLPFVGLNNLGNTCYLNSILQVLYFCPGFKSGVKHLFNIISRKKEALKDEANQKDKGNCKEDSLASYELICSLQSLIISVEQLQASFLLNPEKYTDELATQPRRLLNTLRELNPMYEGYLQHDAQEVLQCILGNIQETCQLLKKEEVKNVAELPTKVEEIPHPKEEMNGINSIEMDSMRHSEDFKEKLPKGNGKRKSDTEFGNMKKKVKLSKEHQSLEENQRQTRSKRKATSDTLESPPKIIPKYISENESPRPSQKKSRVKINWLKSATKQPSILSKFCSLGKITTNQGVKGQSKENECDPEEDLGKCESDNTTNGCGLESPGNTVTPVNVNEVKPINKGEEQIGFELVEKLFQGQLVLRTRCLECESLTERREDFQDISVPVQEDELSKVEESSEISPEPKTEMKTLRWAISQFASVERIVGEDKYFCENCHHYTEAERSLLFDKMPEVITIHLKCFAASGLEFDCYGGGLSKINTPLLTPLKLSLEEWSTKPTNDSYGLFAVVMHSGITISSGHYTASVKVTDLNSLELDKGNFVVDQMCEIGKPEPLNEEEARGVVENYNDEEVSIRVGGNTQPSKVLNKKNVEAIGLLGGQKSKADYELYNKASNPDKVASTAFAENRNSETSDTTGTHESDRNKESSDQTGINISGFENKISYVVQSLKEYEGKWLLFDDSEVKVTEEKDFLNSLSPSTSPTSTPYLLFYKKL

| SMILES | Potency |
| --- | --- |
| N[C@H](CO)C(=O)O | inactive |
| CC1(C)CCC(NC(=O)[C@@H](N)CCC(=O)O)CC1 | inactive |
| CCN(CC)CCNC(=O)COc1ccc(Cl)cc1 | inactive |
| COc1cc2c(cc1O)CC[C@@H]1[C@@H]2CC[C@]2(C)[C@@H](O)CC[C@@H]12 | inactive |
| Oc1ccc(O)cc1 | inactive |
| C[N+]1(CCCCC[N+]2(C)CCCC2)CCCC1 | inactive |
| CNCCC(Oc1ccccc1C)c1ccccc1 (configuration not stated) | inactive |
| COCc1c(C(C)C)nc(C(C)C)c(/C=C/[C@@H](O)C[C@@H](O)CC(=O)O)c1-c1ccc(F)cc1 | inactive |
| CN=C(NC#N)Nc1ccc(C2=NNC(=O)CC2C)cc1 (configuration not stated) | inactive |
| CN1C2CCC1CC(OC(=O)c1c[nH]c3ccccc13)C2 (configuration not stated) | inactive |
| CC(C)(C(=O)c1cccnc1)c1cccnc1 | inactive |
| COc1cc(-c2ccc(=O)[nH]n2)ccc1OC(F)F | inactive |
| CC(C)NC[C@@H](O)COc1cccc2ccccc12 | inactive |
| CCCCCCCCCCCCCCCC[N+](C)(C)CCN(Cc1ccc(OC)cc1)c1ncccn1 | 31.6 µM (active) |
| CC(CCc1ccccc1)NCC(O)c1ccc(O)c(C(N)=O)c1 (configuration not stated) | inactive |
| Nc1cc(Cl)c(NC2=NCCN2)c(Cl)c1 | inactive |
| CCC(NC(C)C)C(O)c1ccc(O)c(O)c1 (configuration not stated) | inactive |
| O=C(CCCN1CCC(O)(c2ccc(Br)cc2)CC1)c1ccc(F)cc1 | inactive |
| C1CCc2nnnn2CC1 | inactive |
| CCN1CCN(c2cc3c(cc2F)c(=O)c(C(=O)O)cn3C2CC2)CC1 | inactive |
| N[C@@H](Cc1cnc[nH]1)C(=O)O | inactive |
| COc1ccc(OC)c(C(O)CNC(=O)CN)c1 (configuration not stated) | inactive |
| COC(=O)[C@H]1[C@H]2C[C@H]3c4[nH]c5ccccc5c4CCN3C[C@H]2CC[C@@H]1O | inactive |
| CC[C@H](C)C(=O)O[C@H]1CCC=C2C=C[C@H](C)[C@H](CC[C@@H]3C[C@@H](O)CC(=O)O3)[C@H]21 | inactive |

tested on: not listed separately; assay: qHTS for Inhibitors of ATXN expression: Validation of Cytotoxic Assay (AID 588349); settings: cytotoxicity counter-screen for ATXN expression inhibitors, cell viability; series mostly up to 57.1 µM
In short: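 Cytotoxicity counter-screen: HEK293 cells exposed to compound titrations, 72 hr, 37 degrees C. Read-out is intracellular ATP (CellTiter Glo luminescence) as a viability measure.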

| SMILES | outcome |
| --- | --- |
| N[C@H](CO)C(=O)O | inactive |
| CC1(C)CCC(NC(=O)[C@@H](N)CCC(=O)O)CC1 | inactive |
| C[C@@H]1C(=O)NC2=Nc3cccc(Cl)c3CN21 | inactive |
| C[N+]1(CCCCC[N+]2(C)CCCC2)CCCC1 | inactive |
| O=C1CCC(c2ccc(-n3ccnc3)cc2)=NN1 | inactive |
| CNCCC(Oc1ccccc1C)c1ccccc1 (configuration not stated) | inactive |
| CC(=O)O[C@H]1C[C@@H]2CC[C@@H]3[C@H](CC[C@@]4(C)[C@H]3C[C@H]([N+]3(C)CCCCC3)[C@@H]4OC(C)=O)[C@@]2(C)C[C@@H]1[N+]1(C)CCCCC1 | inactive |
| CCCC1O[C@@H]2C[C@H]3[C@@H]4CCC5=CC(=O)C=C[C@]5(C)[C@H]4[C@@H](O)C[C@]3(C)[C@]2(C(=O)CO)O1 (some centres not stated) | inactive |
| O=C(O)c1cc2cc(Cc3cccnc3)ccc2o1 | inactive |
| Nc1cc(Cl)c(NC2=NCCN2)c(Cl)c1 | inactive |
| CCC(NC(C)C)C(O)c1ccc(O)c(O)c1 (configuration not stated) | inactive |
| CC(C)COC(=O)OCN1C(=O)CN(CCN2CC(=O)N(COC(=O)OCC(C)C)C(=O)C2)CC1=O | inactive |
| C1CCc2nnnn2CC1 | inactive |
| N[C@@H](Cc1cnc[nH]1)C(=O)O | inactive |
| CCCn1c(=O)[nH]c(=O)c2[nH]cnc21 | inactive |
| COC(=O)[C@H]1[C@H]2C[C@H]3c4[nH]c5ccccc5c4CCN3C[C@H]2CC[C@@H]1O | inactive |
| CC[C@H](C)C(=O)O[C@H]1CCC=C2C=C[C@H](C)[C@H](CC[C@@H]3C[C@@H](O)CC(=O)O3)[C@H]21 | inactive |

tested on: not listed separately; assay: qHTS for Inhibitors of ATXN expression: Validation (AID 588378); settings: cell-based ATXN2 expression reporter assay, luminescence; series mostly up to 57.1 µM; note: nearly all actives have a fitted effect of over 75% in size; note: potency is the fitted concentration of half-maximal effect
In short: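 Compounds were pinned onto attached HEK293 cells carrying an ATXN2-firefly luciferase construct and incubated 24 hrs at 37 degrees C. Each well then received a fluorescent viability reagent followed by luciferase substrate for end-point luminescence.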

| SMILES | Potency |
| --- | --- |
| N[C@H](CO)C(=O)O | inactive |
| CC1(C)CCC(NC(=O)[C@@H](N)CCC(=O)O)CC1 | inactive |
| COc1cc2c(cc1O)CC[C@@H]1[C@@H]2CC[C@]2(C)[C@@H](O)CC[C@@H]12 | inactive |
| C[C@@H]1C(=O)NC2=Nc3cccc(Cl)c3CN21 | inactive |
| C[N+]1(CCCCC[N+]2(C)CCCC2)CCCC1 | inactive |
| O=C1CCC(c2ccc(-n3ccnc3)cc2)=NN1 | inactive |
| C[C@]12CC[C@@H]3c4ccc(O)cc4CC[C@H]3[C@@H]1CC[C@@H]2O | inactive |
| CC(=O)O[C@H]1C[C@@H]2CC[C@@H]3[C@H](CC[C@@]4(C)[C@H]3C[C@H]([N+]3(C)CCCCC3)[C@@H]4OC(C)=O)[C@@]2(C)C[C@@H]1[N+]1(C)CCCCC1 | inactive |
| CCCC1O[C@@H]2C[C@H]3[C@@H]4CCC5=CC(=O)C=C[C@]5(C)[C@H]4[C@@H](O)C[C@]3(C)[C@]2(C(=O)CO)O1 (some centres not stated) | inactive |
| CNCCC=C1c2ccccc2CCc2ccccc21 | 15.8 µM (active) |
| O=C(O)c1cc2cc(Cc3cccnc3)ccc2o1 | inactive |
| Nc1cc(Cl)c(NC2=NCCN2)c(Cl)c1 | inactive |
| CC(C)COC(=O)OCN1C(=O)CN(CCN2CC(=O)N(COC(=O)OCC(C)C)C(=O)C2)CC1=O | inactive |
| C1CCc2nnnn2CC1 | inactive |
| N[C@@H](Cc1cnc[nH]1)C(=O)O | inactive |
| CCCn1c(=O)[nH]c(=O)c2[nH]cnc21 | inactive |
| COc1cc(NS(C)(=O)=O)ccc1Nc1c2ccccc2nc2ccccc12 | 0.355 µM (active) |
| COC(=O)[C@H]1[C@H]2C[C@H]3c4[nH]c5ccccc5c4CCN3C[C@H]2CC[C@@H]1O | inactive |
| CC[C@H](C)C(=O)O[C@H]1CCC=C2C=C[C@H](C)[C@H](CC[C@@H]3C[C@@H](O)CC(=O)O3)[C@H]21 | inactive |
